Screening data as filed in PubChem.
A selection: hits, their analogues and other compounds. The true share with any hit is near 5.7%.
BAZ2B block: BAZ2B (human) inhibition; AlphaScreen BAZ2B-H3K14Ac peptide displacement; Q9UIF8; Potency, µM (series often up to 114 µM), inactives show at the top dose activity change, negative = inhibition, most hits filed as inhibitors; actives 4.4% (n = 360,000); AID 504333; also: potency is read from the fitted curve at half-maximal effect; % is scaled to controls: 0 for no effect and ±100 for the full control effect; nearly all actives have a fitted effect of over 60% in size
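Multi-concentration screen (max 110 uM) measuring displacement of acetylated histone H3 peptide from BAZ2B by AlphaScreen, using 50 nM protein, 50 nM peptide and 10 ug/mL streptavidin donor plus Ni-chelate acceptor beads.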
PI5P4K alpha inh: PI5P4K alpha (human) kinase inhibition | max response, % | AID 652105 | P48426 | PI5P4Kalpha enzyme, ADP-Glo luminescence, 60 min; hits give low values | actives 1.2% (n = 330,000); active = max response of -50% or lower; inconclusive = between -30% and -50%; inactive = -30% or higher; also: value at the top dose of about 77 µM; % is scaled to controls: 0 for no effect and ±100 for the full control effect
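Luminescence from ADP-Glo served as readout of PI5P4Kalpha activity in a qHTS format. Reaction: enzyme, substrate, compound, ATP at 5 microM final, 60 min at RT.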
HP1b binding inh: blocks HP1-beta chromodomain binding to methylated histone tails; P83916; AlphaScreen HP1-beta / biotin-H3K9me3 peptide binding; Potency, µM (highest dose often 114 µM), inactives show at the top dose activity change, negative = inhibition, most hits filed as inhibitors; actives 0.56% (n = 390,000); AID 540317; also: potency is read from the fitted curve at half-maximal effect; nearly all actives have a fitted effect of over 70% in size
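Compound inhibition of the preformed complex between 50 nM HP1-beta and 50 nM biotinylated H3K9me3 peptide was read by AlphaScreen. Buffer was PBS pH 7.4 with 0.01% Tween-20. Incubations ran 30 min at room temperature, with 10 ug/mL donor/acceptor beads.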
JMJD2A Tudor inh: inhibitors of human JMJD2A Tudor domain; AlphaScreen JMJD2A-Tudor / H3K4me3 peptide binding; actives 4.4% (n = 390,000); Potency, µM (highest dose often 114 µM), for the others: at the highest dose activity change, negative = inhibition, hits mostly inhibitors; AID 504339; O75164; also: potency is read from the fitted curve at half-maximal effect; % is scaled to controls: 0 for no effect and ±100 for the full control effect; nearly all actives have a fitted effect of over 50% in size
KDM4E inh: blocks human JMJD2E demethylase activity; B2RXH2; JMJD2E catalytic domain, FDH-coupled NADH fluorescence (FDH is formaldehyde dehydrogenase); Potency, µM (doses to about 57.1 µM), for inactives: at the top dose activity change, negative = inhibition, usual class: inhibitors; actives 1.6% (n = 230,000); active = well fitted inhibition curve with a large enough effect, not every such curve was filed as active; inconclusive = small, poorly fitted or top-dose-only effect, or another doubt; inactive = no such curve, though single readings can be large or run the other way;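 also: potency is read from the fitted curve at half-maximal effect; 0% = wells with enzyme and -100% = buffer wells without enzyme; nearly all actives have a fitted effect of over 50% in size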
L3MBTL1 inh: inhibitors of human L3MBTL1; Potency, µM (doses to about 57.1 µM), inactives show at the highest dose activity, negative = inhibition, most hits filed as inhibitors; actives 0.66% (n = 230,000); Q9Y468; AlphaScreen L3MBTL1–H3K9me1 peptide binding; AID 485360; also: potency is read from the fitted curve at half-maximal effect; % is scaled to controls: 0 for no effect and ±100 for the full control effect; nearly all actives have a fitted effect of over 60% in size
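AlphaScreen assay: L3MBTL1 (50 nM final) was preincubated 30 min at room temperature with biotinylated H3(1-15)K9me1 peptide (75 nM final), then 30 min with library compounds; streptavidin donor and nickel chelate acceptor beads (10 ug/mL final) added, 30 min dark.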
* marks the source's active call; other numbers are inactive results; ? = inconclusive; · = no result shown; [ ] = remark or other dose. Unless noted, calls follow the shape of the dose curve; as a rule, active = well fitted inhibition curve with a large enough effect; inconclusive = small, poorly fitted or top-dose-only effect; inactive = no such curve, though single readings can be large or run the other way.

SMILES	BAZ2B block	PI5P4K alpha inh	HP1b binding inh	JMJD2A Tudor inh	KDM4E inh	L3MBTL1 inh
CS(=O)(=O)C1=NSC2=NC(=O)/C(=C\c3ccc(-c4ccccc4)o3)C(=N)N21	-6%	·	·	·	8%	0%
CCCCCNC(=O)C(C1CC1)n1c(=O)c(-c2ccco2)nc2ccccc21 (configuration not stated)	·	-24	·	·	·	·
COc1ccc(-c2cc(-c3c(O)c(OC)c4occc4c3OC)[nH]n2)cc1	-37%	·	0%	?	?	·
Cc1cc(OCC(=O)NCCO)cc(C)c1Cl	8%	6	15%	89µM*	5%	1%
COc1ccc(C(=O)O)cc1COc1ccc(NC(C)=O)cc1	·	·	·	-2%	·	·
Cc1cc(C)cc(-n2c(SCC(=O)N3CCC(C)CC3)nc3c([nH]c4ccccc43)c2=O)c1	3%	·	16%[57 µM]	-9%	·	·
Cc1c(C(=O)O)cccc1-c1ccc(/C=N/Nc2ccc(Br)cc2)o1	50µM*	-24	-13%	?	7%	-7%
CCN(CC(=O)NC(C)C)C(=O)[C@H](C)NC(=O)c1ccc(Br)cc1	-11%	-3	7%	-17%	-11%	-7%
C#CCOCCOCCOCCNc1nc(N2CCN(C(=O)[C@H](CCC(=O)O)n3cc(C(N)Cc4ccc(O)cc4)nn3)CC2)nc(N2CCN(C(=O)[C@H](Cc3ccc(O)cc3)n3cc(C(N)[C@H](C)CC)nn3)CC2)n1 (some centres not stated)	50µM*	·	·	·	?	·
CCOc1ccc(OCC(O)CNC2CCN(Cc3ccccc3)CC2)cc1 (configuration not stated)	6%	4	-2%	-24%	8%	-9%
CNc1ncncc1-c1ccccc1OC	·	·	·	·	-3%	·
COc1ccc(CNCCC(c2ccccc2)c2ccc3c(c2)OCO3)cc1 (configuration not stated)	?	·	16%	-31%	1%	20%
c1coc(-c2nnc3sc(Cc4cccs4)nn23)c1	50µM*	·	?	40µM*	2%	·
CCCC1CC(C)(/C(C)=N\NC(N)=S)OC1=O (configuration not stated)	5%	-4	44%	-1%	-3%	11%
O=C(NCC1CCCCC1)c1nnc(C(=O)NCC2CCCCC2)c2c1[nH]c1ccccc12	·	·	·	·	-4%	·
CN1C(=O)/C(=C\c2ccc(N(C)C)cc2)OC1=S	11%	-27	13%	25µM*	·	19%
Cc1c2cnn(CC(=O)NCCc3ccccc3)c(=O)c2c(C)n1Cc1ccccc1Cl	2%	·	12%	-18%	·	·
Cc1ccc(NS(=O)(=O)c2cc3c(cc2F)NC(=O)CC3)cc1C	·	·	·	-7%	·	·
CCNC(=O)c1nc[nH]c1C(=O)NCC	-6%	-10	0%	40µM*	-5%	1%
CCOc1cc(-c2n[nH]c(=S)n2Cc2ccccc2)ccc1OC(F)F	-10%	1	13%	-30%	·	-9%
COc1ccc(/C=C2\SC(N)=NC2=O)cc1	-13%	6	57%	-10%	·	3%
Cc1nnc(C)c2c(C)n(Cc3ccc4c(c3)OCO4)c(C)c12	-34%	·	-14%	?	22µM*	-13%
Cc1ccc(/C=C/C(=O)OCC(=O)N2CC(=O)Nc3ccccc32)o1	?	-29	-11%	56µM*	-6%	·
CC1CCc2c(sc3nnn(Cc4ccc(F)cc4)c(=O)c23)C1 (configuration not stated)	51%	·	47%	44%	·	·
Oc1c(C=NCc2ccccc2)sc2ccccc12	?	11	?	89µM*	-8%	-1%
O=c1c2ccccc2cnn1Cc1n[nH]c(=S)n1-c1ccc(Cl)cc1	-8%	-11	20%	22µM*	-1%	9%
CCOC(=O)C1CCCN(Cc2sccc2C)C1 (configuration not stated)	50µM*	·	?	2.8µM*	?	·
